Source: PubChem BioAssay (NCATS)
Results filed as inconclusive are left out. Active and inactive are the calls of the source. Unless noted, the call rests on the fitted dose curve; in most records, active means well fitted curve in either direction with a large enough effect (not every such curve was filed as active); inconclusive means small, poorly fitted or top-dose-only effect, or another doubt; inactive means flat fitted curve, though single readings scatter.

Assays:
[1] = molecular target: Lysosomal acid glucosylceramidase (Homo sapiens) (UniProt P04062); assay: Glucocerebrosidase-p2 (AID 348; in the data active means potency below about 10 µM; further: potency means the concentration at half of the fitted maximal effect); conditions: purified GBA, blue fluorogenic substrate, 40 min
Outline: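 Normal human glucocerebrosidase (0.2 nM) with blue fluorogenic substrate (80 uM final) in citrate/phosphate pH 5.9 with 10mM sodium taurocholate, 0.01% tween-20; 40 min RT, NaOH/glycine stop; fluorescence Ex 365/Em 440; AC50 from a titration from 0.6 nM upwards.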

[2] = AP1 Signaling Pathway (AID 357); conditions: ME-180 AP-1-bla reporter, EGF-induced, beta-lactamase ratio, 5 h; at 7.69 µM (top of the series) unless noted;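 further: ME-180 reporter cells stimulated with EGF at its EC50 level; on the % scale 0 is the no-effect control and ±100 the full control effect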
Outline: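 Beta-lactamase reporter under AP-1 response element, ME-180 background. Stimulus: EC50 EGF. Compound exposure 5 h, 37 °C. Detection: CCF4, 2.5 h RT, 460/530 nm. Values: AC50 from titration.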

[3] = molecular target: Cytochrome P450 1A2 (Homo sapiens) (UniProt P05177); assay: p450-cyp1a2 (AID 410; calls by dose curve; further: potency means the concentration at half of the fitted maximal effect); conditions: recombinant CYP1A2, luciferin-ME demethylation, luminescence; series mostly up to 57 µM
Outline: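 O-Demethylation of luciferin 6' methyl ether by human CYP1A2 is monitored as luciferase luminescence. Substrate sits at Km (100uM); enzyme is 20nM. Values are scaled to 57 uM furafylline as maximal inhibition.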

[4] = NFAT Signaling Pathway (AID 444); conditions: Jurkat NFAT-bla M1, carbachol, beta-lactamase ratio, 5 h; at 7.69 µM (top of the series) unless noted;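 further: carbachol stimulus at about its EC50 of 1 µM final; on the % scale 0 is the no-effect control and ±100 the full control effect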
Outline: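 Read-out: CCF4 FRET ratio (460 nm/530 nm) after 1 h RT dye loading, used for %activity and AC50 from titration series. Cells: Jurkat NFAT-β-lactamase/M1 line, treated with compound plus 1 uM carbachol for 5 h, 37 °C.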

[5] = Stat Signaling Pathway (AID 446); conditions: ME-180 SIE beta-lactamase reporter, IL-6 stimulated, 5 h; at 7.69 µM (top of the series) unless noted;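 further: ME-180 cervical cancer cells given 40 pM IL-6 alongside compound; SIE-controlled beta-lactamase reporter measured as 460/530 nm FRET emission ratio; on the % scale 0 is the no-effect control and ±100 the full control effect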
Outline: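 Overnight-plated ME-180 cells bearing a STAT Inducible Element beta-lactamase reporter; 5 h co-exposure to compound and 40 pM IL-6; values normalized to 300 pM IL-6 and 125 nM JAK inhibitor controls.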

[6] = molecular target: Glucocorticoid receptor (Homo sapiens) (UniProt P04150); assay: GR-GFP Redistribution (AID 450;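 active means compounds whose dose series gives a full or clear partial fitted curve of increased nuclear translocation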; further: potency means the concentration at half of the fitted maximal effect); conditions: U2OS GR-GFP nuclear translocation, laser cytometry, 2 h
[7] = molecular target: Glucocorticoid receptor (Homo sapiens) (UniProt P04150); assay: GR-EFC Redistribution (AID 451; calls by dose curve; further: potency means the concentration at half of the fitted maximal effect); conditions: CHO-K1 GR-EFC translocation, beta-gal luminescence, 2 h
Outline: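 Translocation of GR-ED fusion to nuclear EA restores b-gal, read by luminescence after 1 h room-temperature detection. Engineered CHO-K1 biosensor cells, 1,000/well, exposed 2 h at 37 C to titrations up to 46 uM final.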

[8] = molecular target: Mitogen-activated protein kinase 10 (Mus musculus) (UniProt Q61831); assay: JNK3 AlphaScreen Assay (AID 530); conditions: JNK3 lysate, c-Jun phosphorylation; series mostly up to 57.1 µM;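 further: kinase came from lysate of stimulated human HepG2 cells; signal reports phosphorylation of biotinylated GST-cJun 1-79 at Ser73 with 10 µM ATP; on the % scale 0 is the no-effect control and ±100 the full control effect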
Outline: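 qHTS titrations with 15 min compound pre-incubation before adding ATP (10 uM final). Read-out: AlphaScreen of Ser73-phosphorylated biotin-GST-cJun using HepG2 lysate JNK3 activated by IL-1β and TNFα.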

[9] = molecular target: 3',5'-cyclic-AMP phosphodiesterase 4B (Homo sapiens) (UniProt Q07343); assay: qHTS Assay for Inhibitors of PDE-IV (AID 607; active means well fitted activation curve with a large enough effect in the main read-out, with a control signal flat, not every such curve was filed as active; further: potency means the concentration at half of the fitted maximal effect); conditions: HEK293 ACTOne CNG channel cells, membrane potential fluorescence; series mostly up to 22.9 µM
Outline: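 Live HEK293 cells with a modified cyclic nucleotide-gated (CNG) channel report intracellular cAMP via membrane-potential dye fluorescence (ex 535/em 590 nm). Endogenous PDE-IV was targeted. Compounds were tested at up to 22.9 uM final; RO 20-1724 100 uM served as control.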

[10] = qHTS Assay for Lipid Storage Modulators (AID 1519; calls by dose curve); conditions: Drosophila S3 cells, BODIPY lipid droplet/cell ratio, laser cytometry, cells loaded with oleic acid; for activity change, negative = inhibition: at 57.5 µM (top of the series)
Outline: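 Cells seeded at 5,000 per well were treated with compounds over a concentration series and loaded with oleic acid (400 uM, as added). Lipid droplet fluorescence (488 nm excitation, 500-530 nm channel) was read by laser-scanning cytometry and normalized to 20 uM Triacsin C.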

[11] = molecular target: Dual specificity protein kinase CLK4 (Homo sapiens) (UniProt Q9HAZ1); assay: qHTS Assay for Inhibitors of CDC-like Kinase 4 (ADP-FP Assay) (AID 1795; active means well fitted curve in the direction sought with a large enough effect; an effect the other way counts as inactive or inconclusive;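 further: recombinant human CLK4 phosphorylating RS repeat peptide at 1 µM ATP; on the % scale 0 is the no-effect control and ±100 the full control effect; nearly all actives have a fitted effect of over 60% in size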); conditions: Transcreener ADP fluorescence polarization; series mostly up to 50 µM
Outline: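 Recombinant Clk4 (6.25 nM) phosphorylated 100 uM RS repeat peptide with 1 uM ATP in 25 mM Tris pH 7.5, 10 mM MgCl2, 0.5 mM EGTA, 2.5 mM DTT, 0.01% Triton X-100 for 1 h. ADP was detected by Transcreener ADP2 competitive fluorescence polarization after 30 min at room temperature.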

[12] = molecular target: Ubiquitin carboxyl-terminal hydrolase 1 (Homo sapiens) (UniProt O94782); assay: Inhibitors of USP1/UAF1: Pilot qHTS (AID 504865; active means well fitted curve in the direction sought with a large enough effect; an effect the other way counts as inactive or inconclusive;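 further: rhodamine fluorescence freed from ubiquitin-rhodamine substrate followed over time; top concentration of the series differs between compounds; on the % scale 0 is the no-effect control and ±100 the full control effect; nearly all actives have a fitted effect of over 35% in size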); conditions: purified USP1/UAF1, Ub-rhodamine cleavage fluorescence; series mostly up to 54.9 µM
Outline: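 USP1/UAF1 complex at 1 nM preincubated 15 min at room temperature with compound, then Ub-Rho substrate added at 150 nM final. Fluorescence (480/540 nm) read kinetically in 50 mM HEPES pH 7.8, 0.5 mM EDTA, 1 mM TCEP, 0.1 mg/ml BSA, 0.01% Tween-20.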

[13] = Primary qHTS for small molecule stabilizers of the endoplasmic reticulum resident proteome: Secreted ER Calcium Modulated Protein (SERCaMP) assay (AID 1508630; active means well fitted curve in the direction sought with a large enough effect; an effect the other way counts as inactive or inconclusive; further: on the % scale 0 is the no-effect control and ±100 the full control effect); conditions: SH-SY5Y GLuc-SERCaMP (Gaussia luciferase released on ER calcium loss) secretion, thapsigargin, luminescence; series mostly up to 38.4 µM
Outline: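 The SH-SY5Y reporter protocol was run at 3 concentrations up to 38.3 uM (primary) or 11 concentrations (follow-up): 16 h compound, 100 nM thapsigargin for 4 h, then extracellular luciferase luminescence.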

[14] = molecular target: Cytochrome P450 3A4 (Homo sapiens) (UniProt P08684); assay: qHTS Assay for Activators of Cytochrome P450 3A4 (AID 885; active means well fitted curve in the direction sought with a large enough effect; an effect the other way counts as inactive or inconclusive; further: nearly all actives have a fitted effect of over 65% in size); conditions: recombinant CYP3A4, Luciferin-PPXE luminescence, 60 min; series mostly up to 57.1 µM
Outline: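 Using 20nM recombinant human CYP3A4 in potassium phosphate (200mM), substrate Luciferin-PPXE at 25uM, luminescent luciferin detection followed a 60-min RT NADPH reaction; data scaled to 57 uM ketoconazole.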

[15] = qHTS Assay for Identification of Small Molecule Agonists for Hypoxia Response Element Signaling Pathway (AID 914; active means well fitted activation curve with a large enough effect in the signal ratio, with a control signal flat, not every such curve was filed as active; the % refers to the signal ratio; further: potency means the concentration at half of the fitted maximal effect); conditions: ME-180 (cervical carcinoma) HRE-bla reporter, beta-lactamase ratio, CoCl2, 17 h; activation: stronger effect = higher value
Outline: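 HRE-bla ME-180 cells with beta-lactamase reporter under hypoxia response element, compounds with EC50 CoCl2 for 17 hours at 37 C. CCF4 substrate, 460nm/530nm emission ratio gave %Activity; AC50 from titration series.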

[16] = measured here: cell count channel max response
[17] = measured here: lipid channel max response

Sequence of Cytochrome P450 1A2 (Homo sapiens) (P05177 whole entry, looked up): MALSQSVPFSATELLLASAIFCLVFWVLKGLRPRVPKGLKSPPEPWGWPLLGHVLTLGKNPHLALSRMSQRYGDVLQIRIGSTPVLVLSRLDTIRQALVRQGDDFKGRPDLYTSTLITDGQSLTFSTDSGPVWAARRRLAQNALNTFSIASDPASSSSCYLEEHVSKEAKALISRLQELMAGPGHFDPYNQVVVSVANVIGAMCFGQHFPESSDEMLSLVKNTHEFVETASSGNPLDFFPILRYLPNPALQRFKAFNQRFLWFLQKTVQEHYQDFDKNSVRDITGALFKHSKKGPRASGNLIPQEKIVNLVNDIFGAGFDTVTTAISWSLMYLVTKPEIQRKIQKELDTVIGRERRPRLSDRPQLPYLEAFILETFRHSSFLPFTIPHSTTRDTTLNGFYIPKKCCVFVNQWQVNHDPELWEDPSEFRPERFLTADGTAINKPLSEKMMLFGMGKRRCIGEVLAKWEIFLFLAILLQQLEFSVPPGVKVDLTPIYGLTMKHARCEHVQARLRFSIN
Sequence of Ubiquitin carboxyl-terminal hydrolase 1 (Homo sapiens) (O94782 whole entry, looked up): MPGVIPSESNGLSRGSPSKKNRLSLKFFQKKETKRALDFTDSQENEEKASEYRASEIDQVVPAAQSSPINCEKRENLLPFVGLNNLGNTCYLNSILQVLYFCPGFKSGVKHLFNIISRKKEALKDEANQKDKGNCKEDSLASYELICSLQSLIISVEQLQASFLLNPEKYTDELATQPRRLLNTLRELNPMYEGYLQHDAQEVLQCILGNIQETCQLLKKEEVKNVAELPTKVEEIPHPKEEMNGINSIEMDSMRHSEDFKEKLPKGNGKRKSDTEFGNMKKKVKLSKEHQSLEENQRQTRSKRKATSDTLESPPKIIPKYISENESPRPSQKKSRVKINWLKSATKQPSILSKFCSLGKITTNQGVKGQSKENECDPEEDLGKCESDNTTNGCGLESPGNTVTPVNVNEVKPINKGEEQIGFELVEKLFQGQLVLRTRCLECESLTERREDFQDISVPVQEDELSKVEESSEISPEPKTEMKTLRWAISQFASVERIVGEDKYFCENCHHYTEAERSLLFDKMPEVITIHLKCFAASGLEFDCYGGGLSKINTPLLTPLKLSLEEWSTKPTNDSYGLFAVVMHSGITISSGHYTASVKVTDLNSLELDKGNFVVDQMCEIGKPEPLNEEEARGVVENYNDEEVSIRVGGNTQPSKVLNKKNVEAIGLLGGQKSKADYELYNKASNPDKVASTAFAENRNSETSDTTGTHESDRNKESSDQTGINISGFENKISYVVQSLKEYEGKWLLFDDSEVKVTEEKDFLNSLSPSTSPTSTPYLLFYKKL
Sequence of Lysosomal acid glucosylceramidase (Homo sapiens) (P04062 whole entry, looked up): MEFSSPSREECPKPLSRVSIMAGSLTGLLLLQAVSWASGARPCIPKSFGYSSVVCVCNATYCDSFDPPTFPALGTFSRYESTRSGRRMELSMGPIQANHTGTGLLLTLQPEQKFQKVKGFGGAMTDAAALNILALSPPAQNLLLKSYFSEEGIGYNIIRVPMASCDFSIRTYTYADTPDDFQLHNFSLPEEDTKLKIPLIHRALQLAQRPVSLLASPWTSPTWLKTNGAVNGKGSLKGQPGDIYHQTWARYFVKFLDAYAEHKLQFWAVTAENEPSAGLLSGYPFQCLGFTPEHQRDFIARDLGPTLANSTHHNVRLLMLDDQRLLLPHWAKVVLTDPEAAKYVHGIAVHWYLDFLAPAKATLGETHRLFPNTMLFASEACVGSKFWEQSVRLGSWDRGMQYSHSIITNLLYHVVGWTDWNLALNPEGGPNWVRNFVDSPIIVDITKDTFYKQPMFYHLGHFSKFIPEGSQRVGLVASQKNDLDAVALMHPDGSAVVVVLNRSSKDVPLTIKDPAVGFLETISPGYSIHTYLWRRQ
Sequence of Dual specificity protein kinase CLK4 (Homo sapiens) (Q9HAZ1 whole entry, looked up): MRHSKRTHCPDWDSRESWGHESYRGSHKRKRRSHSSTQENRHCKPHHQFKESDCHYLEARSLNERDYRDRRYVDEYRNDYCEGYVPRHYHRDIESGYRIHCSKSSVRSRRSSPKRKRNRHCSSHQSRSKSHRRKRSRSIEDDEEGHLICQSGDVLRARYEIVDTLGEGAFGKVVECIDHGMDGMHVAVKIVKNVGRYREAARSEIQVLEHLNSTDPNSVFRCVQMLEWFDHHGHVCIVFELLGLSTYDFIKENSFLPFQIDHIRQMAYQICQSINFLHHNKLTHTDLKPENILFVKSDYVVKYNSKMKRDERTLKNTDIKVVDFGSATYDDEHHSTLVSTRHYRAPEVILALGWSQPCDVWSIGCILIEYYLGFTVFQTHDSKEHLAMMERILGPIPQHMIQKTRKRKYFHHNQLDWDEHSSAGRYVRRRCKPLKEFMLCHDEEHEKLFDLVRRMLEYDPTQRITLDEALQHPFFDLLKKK
Sequence of 3',5'-cyclic-AMP phosphodiesterase 4B (Homo sapiens) (Q07343 whole entry, looked up): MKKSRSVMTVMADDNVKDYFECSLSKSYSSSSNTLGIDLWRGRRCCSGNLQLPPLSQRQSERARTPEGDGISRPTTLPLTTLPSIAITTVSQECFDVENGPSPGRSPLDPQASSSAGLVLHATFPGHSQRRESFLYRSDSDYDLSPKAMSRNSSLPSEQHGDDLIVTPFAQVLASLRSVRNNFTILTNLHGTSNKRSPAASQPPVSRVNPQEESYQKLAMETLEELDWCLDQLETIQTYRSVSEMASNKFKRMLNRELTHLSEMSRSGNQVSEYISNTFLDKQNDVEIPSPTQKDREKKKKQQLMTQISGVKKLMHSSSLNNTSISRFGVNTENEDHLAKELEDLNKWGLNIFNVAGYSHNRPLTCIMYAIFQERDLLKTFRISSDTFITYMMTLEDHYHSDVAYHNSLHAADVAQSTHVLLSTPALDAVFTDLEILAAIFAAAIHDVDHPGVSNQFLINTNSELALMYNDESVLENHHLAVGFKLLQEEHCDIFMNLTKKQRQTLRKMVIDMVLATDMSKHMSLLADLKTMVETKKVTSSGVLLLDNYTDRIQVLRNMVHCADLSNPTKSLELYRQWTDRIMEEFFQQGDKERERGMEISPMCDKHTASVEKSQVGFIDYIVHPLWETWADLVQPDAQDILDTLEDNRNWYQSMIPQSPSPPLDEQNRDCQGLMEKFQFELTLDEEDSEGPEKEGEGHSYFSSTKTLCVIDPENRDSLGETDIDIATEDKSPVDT
Sequence of Glucocorticoid receptor (Homo sapiens) (P04150 whole entry, looked up, the tested form may be a part): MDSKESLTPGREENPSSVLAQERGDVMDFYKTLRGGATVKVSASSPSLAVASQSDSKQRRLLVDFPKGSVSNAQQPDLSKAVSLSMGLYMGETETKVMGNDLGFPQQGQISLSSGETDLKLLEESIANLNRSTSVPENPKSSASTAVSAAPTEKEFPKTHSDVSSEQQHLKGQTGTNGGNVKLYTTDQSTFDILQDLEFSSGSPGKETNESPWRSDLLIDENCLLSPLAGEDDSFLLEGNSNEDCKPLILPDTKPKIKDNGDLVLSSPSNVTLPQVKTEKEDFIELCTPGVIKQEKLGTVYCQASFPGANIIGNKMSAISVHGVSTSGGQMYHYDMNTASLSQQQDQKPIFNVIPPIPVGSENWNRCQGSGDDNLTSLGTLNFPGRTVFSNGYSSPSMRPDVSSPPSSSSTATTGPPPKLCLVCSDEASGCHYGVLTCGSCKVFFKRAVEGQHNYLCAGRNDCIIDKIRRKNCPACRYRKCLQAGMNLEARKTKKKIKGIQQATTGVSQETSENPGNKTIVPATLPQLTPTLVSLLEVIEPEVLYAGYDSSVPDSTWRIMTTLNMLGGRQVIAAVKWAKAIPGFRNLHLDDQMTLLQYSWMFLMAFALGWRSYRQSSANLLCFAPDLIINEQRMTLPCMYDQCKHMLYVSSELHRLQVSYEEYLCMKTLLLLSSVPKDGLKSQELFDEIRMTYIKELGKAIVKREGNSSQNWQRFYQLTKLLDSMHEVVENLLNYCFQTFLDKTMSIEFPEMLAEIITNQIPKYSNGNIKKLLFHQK
Sequence of Cytochrome P450 3A4 (Homo sapiens) (P08684 whole entry, looked up): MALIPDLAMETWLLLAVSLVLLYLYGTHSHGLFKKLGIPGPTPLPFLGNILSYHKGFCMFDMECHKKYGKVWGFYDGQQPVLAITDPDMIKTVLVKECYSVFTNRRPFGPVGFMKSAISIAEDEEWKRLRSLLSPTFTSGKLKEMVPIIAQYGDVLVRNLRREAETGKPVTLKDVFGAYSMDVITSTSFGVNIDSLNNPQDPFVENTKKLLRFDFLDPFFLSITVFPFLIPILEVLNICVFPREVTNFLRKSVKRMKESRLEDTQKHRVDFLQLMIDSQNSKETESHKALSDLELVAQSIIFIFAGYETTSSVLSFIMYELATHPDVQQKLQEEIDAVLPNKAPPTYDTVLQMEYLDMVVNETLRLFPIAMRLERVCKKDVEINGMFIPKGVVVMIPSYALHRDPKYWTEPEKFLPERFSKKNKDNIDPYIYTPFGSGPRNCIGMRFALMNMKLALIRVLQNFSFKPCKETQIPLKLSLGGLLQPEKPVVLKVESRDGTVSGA

Row | SMILES | Potency [1] | activity change, negative = inhibition [2] | Potency [3] | activity change, negative = inhibition [4] | activity, negative = inhibition [5] | Potency [6] | Potency [7] | outcome [8] | Potency [9] | activity change, negative = inhibition [10] | max response [10, 16] [%] | max response [10, 17] [%] | Potency [11] | Potency [12] | Potency [13] | Potency [14] | Potency [15]
1 | COc1cccc(Nc2ncc3nc(C)c(=O)n(C)c3n2)c1 | > 11.4 µM (inactive) | -0.695% (inactive) | 1 µM (active) | -5.64% (inactive) | -12.2% (inactive) | > 9.22 µM (inactive) | > 46 µM (inactive) | inactive | inactive | -0.403% (inactive) | 5.56 | 2.52 | inactive | inactive | inactive | – | –
2 | COc1ccccc1CNc1cc(-c2c(C)noc2C)ncn1 | > 11.4 µM (inactive) | 14.8% (inactive) | 5.01 µM (active) | -3.28% (inactive) | -4.72% (inactive) | > 46 µM (inactive) | – | inactive | inactive | 10.8% (inactive) | 30 | 41.7 | – | inactive | inactive | inactive | –
3 | COc1ccc(Oc2ncc3nc(C)c(=O)n(Cc4cccc(OC)c4)c3n2)cc1 | > 11.4 µM (inactive) | -16% (inactive) | – | 6.92% (inactive) | -8.96% (inactive) | > 9.22 µM (inactive) | > 46 µM (inactive) | inactive | – | 4.03% (inactive) | 6.56 | 8.3 | inactive | inactive | inactive | – | –
4 | O=c1cnc2cnc(N3CCOCC3)nc2n1C1CC1 | > 11.4 µM (inactive) | 18.1% (inactive) | 6.31 µM (active) | -1.07% (inactive) | -6.14% (inactive) | > 9.22 µM (inactive) | > 46 µM (inactive) | inactive | inactive | 1.43% (inactive) | 8.4 | 8.8 | inactive | inactive | inactive | – | –
5 | Cc1noc(C)c1-c1cc(Nc2ccccc2)ncn1 | > 11.4 µM (inactive) | -11.6% (inactive) | 1.26 µM (active) | -3.87% (inactive) | -5.08% (inactive) | > 46 µM (inactive) | > 46 µM (inactive) | inactive | – | 4.92% (inactive) | 15.2 | 17.9 | inactive | inactive | inactive | – | –
6 | Cc1nc2cnc(Nc3ccccc3)nc2n(C2CC2)c1=O | > 11.4 µM (inactive) | -25.6% (inactive) | 1 µM (active) | 1.3% (inactive) | -10.8% (inactive) | > 9.22 µM (inactive) | > 46 µM (inactive) | inactive | inactive | -15.4% (inactive) | -13.6 | -28.8 | – | inactive | inactive | – | –
7 | CNc1cc(-c2c(C)noc2C)ncn1 | > 11.4 µM (inactive) | 25.4% (inactive) | 5.01 µM (active) | 3.01% (inactive) | 27.1% (inactive) | > 46 µM (inactive) | > 46 µM (inactive) | inactive | inactive | 4.96% (inactive) | 25.8 | 27.2 | inactive | inactive | inactive | – | 3.16 µM (active)
8 | N#Cc1ccccc1-c1nc(NCCN2CCOCC2)c2ccccc2n1 | > 11.4 µM (inactive) | 1.04% (inactive) | – | -3.19% (inactive) | 2.02% (inactive) | > 46 µM (inactive) | > 46 µM (inactive) | inactive | inactive | 4.61% (inactive) | 14.8 | 18.6 | inactive | inactive | inactive | – | –
9 | CCNc1ncc2nc(C)c(=O)n(Cc3cccs3)c2n1 | > 11.4 µM (inactive) | 19% (inactive) | 2 µM (active) | -12.9% (inactive) | -7.43% (inactive) | > 9.22 µM (inactive) | – | inactive | – | 6.19% (inactive) | -9.24 | -5.88 | inactive | inactive | inactive | inactive | –
10 | Cc1noc(C)c1-c1ccc2ncnc(NC3CCNCC3)c2c1 | > 11.4 µM (inactive) | 17.3% (inactive) | 31.6 µM (active) | -27.4% (inactive) | 10.3% (inactive) | > 46 µM (inactive) | > 46 µM (inactive) | inactive | inactive | 2.83% (inactive) | 3.61 | 2.68 | – | inactive | inactive | – | –
11 | Cc1cnc(CNc2cc(-c3cccc(NS(C)(=O)=O)c3)ncn2)cn1 | > 11.4 µM (inactive) | 20.7% (inactive) | – | -0.447% (inactive) | -0.385% (inactive) | > 46 µM (inactive) | > 46 µM (inactive) | inactive | inactive | 5.3% (inactive) | 37.3 | 40.2 | – | inactive | inactive | – | –
12 | CN(C)C(=O)c1ccc(-c2cc(Nc3ccccc3)ncn2)cc1 | > 11.4 µM (inactive) | -5.39% (inactive) | 12.6 µM (active) | 4.63% (inactive) | 4.86% (inactive) | > 46 µM (inactive) | > 46 µM (inactive) | inactive | – | 6.97% (inactive) | 33.4 | 40.6 | – | inactive | inactive | – | –
13 | CCNc1ncc2nc(C)c(=O)n(C3CC3)c2n1 | > 11.4 µM (inactive) | -8.59% (inactive) | 5.01 µM (active) | -13.9% (inactive) | -2.73% (inactive) | > 9.22 µM (inactive) | – | inactive | 2.51 µM (active) | -1.33% (inactive) | 6.66 | 4.64 | inactive | inactive | inactive | – | –
